The whole screen tested about 5,500 compounds, of which about 2,000 (36%) were called active. Not shown: some 18% with an inconclusive outcome. Cut-off read from the data, not from the text of the source: active = normalized growth mostly below about 0.91 (no sharp cut-off); inconclusive = no clear call, values can overlap the other calls; inactive = mostly above about 0.92. Some of the results follow.
Experiment: chemical genetic growth profiling, strain panel (AID 1159580);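 note: tested at 20 µM; growth read once vehicle control cultures reached saturation at 30 °C; 1 = growth at the plate median or of vehicle wells; lower values mean less growth of the strain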
Conditions: S. cerevisiae deletion strains, growth OD

Measured: normalized growth

COc1ccc2c(c1O)OCC1c3cc4c(cc3OC21)OCO4 (stereo not given)
inactive: locus YAL013W, strain DEP1, stronger effect = lower value 0.991 | locus YBR021W, strain FUR4, stronger effect = lower value 0.964 | locus YBR229C, strain ROT2, stronger effect = lower value 0.96 | locus YCL029C, strain bik1, stronger effect = lower value 1 | locus YDL035C, strain GPR1, stronger effect = lower value 0.935 | locus YDL074C, strain BRE1, stronger effect = lower value 0.882 | locus YDL101C, strain DUN1, stronger effect = lower value 0.953 | locus YDL134C, strain PPH21, stronger effect = lower value 0.986 | locus YDL185W, strain tfp1, stronger effect = lower value 0.957 | locus YDL192W, strain arf1, stronger effect = lower value 0.986 | locus YDR101C, strain arx1, stronger effect = lower value 0.986 | locus YDR150W, strain NUM1, stronger effect = lower value 0.983 | locus YDR162C, strain NBP2, stronger effect = lower value 0.88 | locus YDR318W, strain mcm21, stronger effect = lower value 0.979 | locus YDR388W, stronger effect = lower value 1 | locus YDR502C, strain sam2, stronger effect = lower value 0.952 | locus YEL061C, strain CIN8, stronger effect = lower value 0.987 | locus YER110C, stronger effect = lower value 0.994 | locus YER155C, strain BEM2, stronger effect = lower value 1 | locus YER167W, strain BCK2, stronger effect = lower value 1 | locus YGL078C, strain dbp3, stronger effect = lower value 0.983 | locus YGL086W, strain mad1, stronger effect = lower value 0.996 | locus YGL248W, strain PDE1, stronger effect = lower value 0.974 | locus YGR078C, strain PAC10, stronger effect = lower value 0.909 | locus YGR135W, strain pre9, stronger effect = lower value 0.958 | locus YGR229C, strain SMI1, stronger effect = lower value 0.909 | locus YGR252W, strain gcn5, stronger effect = lower value 0.857 | locus YHR030C, strain SLT2, stronger effect = lower value 1 | locus YHR079C, strain IRE1 (second series), stronger effect = lower value 0.982 | locus YHR094C, strain hxt1, stronger effect = lower value 1 | locus YHR129C, strain ARP1, stronger effect = lower value 0.988 | locus YHR200W, strain rpn10, stronger effect = lower value 0.998 | locus YIL066C, strain RNR3, stronger effect = lower value 0.974 | locus YIL073C, strain SPO22, stronger effect = lower value 1.01 | locus YIL125W, strain kgd1, stronger effect = lower value 0.99 | locus YIR030C, strain dcg1, stronger effect = lower value 0.986 | locus YJL095W, strain BCK1, stronger effect = lower value 0.924 | locus YJL134W, strain LCB3, stronger effect = lower value 0.998 | locus YJL168C, strain set2, stronger effect = lower value 0.987 | locus YJL187C, strain SWE1 (second series), stronger effect = lower value 0.939 | locus YJR043C, strain POL32, stronger effect = lower value 0.987 | locus YJR075W, strain HOC1, stronger effect = lower value 0.939 | locus YKL009W, strain mrt4, stronger effect = lower value 0.92 | locus YKL068W, stronger effect = lower value 0.998 | locus YKL085W, strain MDH1 (second series), stronger effect = lower value 1.01
